The source of these data is PMC4336329 (PLoS ONE, 2015).

The campaign covered roughly 310,000 compounds. About 14,000 (4.5%) showed an effect of 50% or more. Effects have a minus sign here. What follows is part of a selection rich in strong results, with near analogues and random picks from the rest.
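Note: peak tail current of the secondary pulse compared with the same well before compound.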

The assay deals with human ether-à-go-go-related gene (hERG) potassium channel (human, UniProt Q12809). The experiment in a line: primary screen, population patch clamp on CHO cells stably expressing hERG; higher = less effect of the substance.
human ether-à-go-go-related gene (hERG) potassium channel, sequence (Q12809 whole entry, looked up): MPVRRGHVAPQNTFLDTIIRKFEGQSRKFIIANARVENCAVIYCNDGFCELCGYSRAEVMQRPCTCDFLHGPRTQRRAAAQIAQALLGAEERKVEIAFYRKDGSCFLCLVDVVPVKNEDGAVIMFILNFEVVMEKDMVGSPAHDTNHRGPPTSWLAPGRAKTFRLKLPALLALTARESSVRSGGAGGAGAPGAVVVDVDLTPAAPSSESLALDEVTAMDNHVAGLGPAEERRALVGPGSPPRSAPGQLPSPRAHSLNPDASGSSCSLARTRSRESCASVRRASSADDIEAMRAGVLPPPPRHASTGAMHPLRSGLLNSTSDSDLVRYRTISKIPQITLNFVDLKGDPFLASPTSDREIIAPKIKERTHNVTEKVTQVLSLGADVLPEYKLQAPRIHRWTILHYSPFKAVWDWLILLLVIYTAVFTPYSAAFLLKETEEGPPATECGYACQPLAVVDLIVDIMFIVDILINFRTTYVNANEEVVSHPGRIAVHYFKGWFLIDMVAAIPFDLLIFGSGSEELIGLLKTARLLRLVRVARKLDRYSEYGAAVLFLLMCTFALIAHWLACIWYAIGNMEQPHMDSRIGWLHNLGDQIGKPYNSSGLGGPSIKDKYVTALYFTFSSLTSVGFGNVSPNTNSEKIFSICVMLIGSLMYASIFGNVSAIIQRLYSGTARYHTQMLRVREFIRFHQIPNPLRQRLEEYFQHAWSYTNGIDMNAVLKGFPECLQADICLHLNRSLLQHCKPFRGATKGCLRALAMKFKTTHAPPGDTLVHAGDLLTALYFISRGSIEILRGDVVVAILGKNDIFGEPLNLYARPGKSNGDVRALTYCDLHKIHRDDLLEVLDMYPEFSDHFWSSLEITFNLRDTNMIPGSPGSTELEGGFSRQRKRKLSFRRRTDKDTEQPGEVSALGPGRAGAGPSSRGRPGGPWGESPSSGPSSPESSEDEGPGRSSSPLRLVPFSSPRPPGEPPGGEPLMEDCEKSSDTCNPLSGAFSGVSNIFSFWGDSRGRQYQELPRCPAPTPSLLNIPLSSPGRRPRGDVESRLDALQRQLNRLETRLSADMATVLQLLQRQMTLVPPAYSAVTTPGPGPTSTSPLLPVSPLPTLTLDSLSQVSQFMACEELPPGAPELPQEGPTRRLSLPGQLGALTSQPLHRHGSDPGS
As to `CN(C(=O)CSc1nnc(-c2ccc(Cl)cc2)n1CC1CCCO1)C1CCS(=O)(=O)C1` (stereo not shown), the “hERG current change (%, negative = inhibition) at 10uM” value is listed as -0.671%.
As for `CCN1CCN(Cc2cc(=O)oc3ccc(Cl)cc23)CC1`, the figure is -15%; as for `O=Cc1cn(-c2ccccc2)nc1-c1ccc2c(c1)OCCO2`, -0.855%.
With `COCCN1CC(=O)N2C(c3cccc(OC)c3)c3[nH]c4ccccc4c3C[C@H]2C1=O` (stereo partly shown) the figure was -38.6%; with `COc1ccc(N2CCN(C(=O)CSc3nnc4c5cc(C)ccc5n(C)c4n3)CC2)cc1`, -13.9%; with `O=C(CSc1nc2ccccc2[nH]1)NCCc1ccc(Cl)cc1`, -20.9%.
`O=C(Nc1ccc(F)cc1)C(c1ccccc1)N1CCN(CC(=O)N2CCCC2)CC1` (stereo not shown): the “hERG current change (%, negative = inhibition) at 10uM” value is given as -65.3%.
With `CCOc1ccccc1CN1CCCC(C(=O)c2cc(F)ccc2F)C1` (stereo not shown) the figure was -50.8%; with `O=C(O)c1ccc(N2C(=O)CSC2c2cccc([N+](=O)[O-])c2)cc1` (stereo not shown), 15.5%.
Take `O=C(Nc1ccc(S(=O)(=O)NCc2ccco2)cc1)c1ccc(F)cc1`: the “hERG current change (%, negative = inhibition) at 10uM” value is reported as -4.23%.
With `Cc1ccc(-c2csc3nc(SCC(=O)N(C)C)n(Cc4ccccc4)c(=O)c23)cc1`, the “hERG current change (%, negative = inhibition) at 10uM” value was -26%.
For the compound `CC(C)CCNC(=O)COc1ccc(C(=O)c2ccccc2)cc1`, the “hERG current change (%, negative = inhibition) at 10uM” value turned out to be -23.8%.
With `COc1cc2ccccc2cc1C(=O)Nc1ccccc1N1CCCC1` the figure was -4.16%; with `COc1ccccc1-c1nc(SCC(=O)O)n[nH]1`, -1.65%; with `Cc1cc(N2CCN(S(=O)(=O)c3ccc(Br)cc3)CC2)n2ncnc2n1`, -76.9%.
As for `O=S(=O)(N1CCCCC1)N1CCN(c2ccc(F)cc2)CC1`, the figure is -35.9%; as for `CCn1c(O)c(N=NC(=O)c2cccnc2)c2cc(Br)ccc21`, -2.17%; as for `COc1ccccc1C1/C(=C(\O)c2ccc3c(c2)OCCO3)C(=O)C(=O)N1Cc1cccnc1` (stereo not shown), 18.9%.
As for `O=C(CSc1nc2cc(Cl)c(Cl)cc2[nH]1)c1ccc2c(c1)OCO2`, the figure is 7.8%; as for `Brc1cc2c(cc1Br)OCCOCCOCCO2`, -11.5%; as for `CCN(CC)C(=O)c1csc(Nc2ccc(C)cc2)n1`, -34.8%.
Turning to `CCOCCCN1C(=O)C(=O)N(CC(=O)N2c3ccccc3NC(=O)CC2C)C1=O` (stereo not shown), the “hERG current change (%, negative = inhibition) at 10uM” value was 17.2%.
With `COc1ccc(-n2c(COc3ccc(C)cc3)nnc2SCc2ccc(C#N)cc2)cc1` the figure was -29.6%.
With `O=P(c1ccccc1)(c1ccccc1)c1nc(-c2ccccc2)oc1N1CCOCC1` the figure was -20.5%; with `CCOC(=O)C1=C(COC(=O)c2ccc([N+](=O)[O-])o2)NC(=O)NC1C` (stereo not shown), -7.36%; with `Cc1nn(Cc2ccccc2)c(Cl)c1/C=C/C(=O)OC(C)C(=O)N1CCCC1` (stereo not shown), 18.7%.
On to `N=c1c(S(=O)(=O)c2ccccc2)cc2c(=O)n3ccccc3nc2n1CCCN1CCOCC1`, for which the “hERG current change (%, negative = inhibition) at 10uM” value is given as -65.9%.
As for `CCC1CCCCN1CC(=O)Nc1ccc2c(c1)OCCO2` (stereo not shown), the figure is 10.6%.
As to `CC(=O)N/C(=C/c1ccccc1)C(=O)N1CCCCC1`, the “hERG current change (%, negative = inhibition) at 10uM” value is recorded as 10.3%.
With `O=C(OCc1nc2ccsc2c(=O)[nH]1)c1ccccc1` the figure was 0.869%; with `CN(C)C(/C=C/Nc1cccc([N+](=O)[O-])c1)=C(C#N)C#N`, -11.1%.
As for `O=C(NCCc1ccccc1)C1CCC(=O)N(CCCN2CCCC2=O)C1` (stereo not shown), the figure is 5.82%.
Regarding `COCc1cc(C)nc(N/N=C/c2ccc(Cl)c(Cl)c2)c1C#N`, the “hERG current change (%, negative = inhibition) at 10uM” value is given as 12.4%.
Consider `COc1ccc(OC)c(-n2c(CNC3CCN(Cc4ccccc4)CC3)nc3ccccc3c2=O)c1`, for which the “hERG current change (%, negative = inhibition) at 10uM” value is -76.6%.
With `CCC(=O)c1ccc(N2CCN(C(=O)c3ccc(F)cc3)CC2)c(F)c1` the figure was -60%; with `CCn1ccnc1CN1CCC(CO)(CCOc2ccccc2)CC1`, -8.02%.
As for `NS(=O)(=O)c1ccc(NC(=O)CN2CCCC2)cc1`, the figure is 3.7%; as for `C[C@H](NC(=O)c1ccccc1Cl)C(=O)OCC(=O)N1CCN(c2ccccc2)CC1`, -9.59%.
As for `O=C(CSc1ccc(Cl)cc1)N1CCN(c2ncc(C(F)(F)F)cc2Cl)CC1`, the figure is -26%; as for `CCOc1ccc2nc(N3CCC(C(=O)N4CCN(C(=O)c5ccco5)CC4)CC3)sc2c1`, -81.7%; as for `COc1ccc(NC(=O)N2CCN(c3ccc([N+](=O)[O-])cc3)CC2)cc1`, -36.9%.
With `COc1ccc(-c2csc(NC(=O)CN3C(=O)CCC3=O)n2)cc1OC`, the “hERG current change (%, negative = inhibition) at 10uM” value stood at 11.4%.
With `CC(Cl)C(=O)Nc1cc(C(F)(F)F)ccc1N1CCOCC1` (stereo not shown) the figure was 2.38%.
